Source: PubChem BioAssay
For some of these results: Entries with a potency or affinity are not part of this list. Active and inactive are the calls of the source. Unless noted, cut-off not given; nearly all actives show IC50 up to about 0.98 µM.

Test system: not listed separately
Assay: inhibition of 3D7 malaria parasite growth – strain 3D7 (AID 2306; call rule not given here;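 further: 0% = DMSO wells and 100% = chloroquine plus artemisinin control wells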)
Details: P. falciparum 3D7 erythrocytic growth, LDH absorbance, 72 h; at 2 µM; active compounds read high

| Compound | growth inhibition |
| --- | --- |
| O=C(C=Cc1ccc(Cl)c(Cl)c1)NCCCCCN1CCCC(CCCNC(=O)[C@@H]2C[C@H]2c2ccccc2)C1 (stereo partly drawn) | 85% (active) |
| O=C(/C=C/c1ccc(Cl)c(Cl)c1)NCCCCCN1CCC(NC(=O)Nc2ccc(F)c(Cl)c2)CC1 | 100% (active) |
| COc1cc(NC(=O)Nc2ccc([N+](=O)[O-])cc2OC)c(OC)cc1Cl | 87% (active) |

Biological target: Calcium-dependent protein kinase 1 (Plasmodium falciparum (isolate 3D7)) (UniProt P62344)
Assay: PfCDPK1 kinase inhibitors, biochemical, TCAMS library (AID 1159585);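 further: inhibitors leave more ATP so luminescence rises with inhibition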
Details: recombinant PfCDPK1, Kinase-Glo ATP depletion luminescence

Sequence of Calcium-dependent protein kinase 1 (Plasmodium falciparum (isolate 3D7)) (P62344 whole entry, looked up): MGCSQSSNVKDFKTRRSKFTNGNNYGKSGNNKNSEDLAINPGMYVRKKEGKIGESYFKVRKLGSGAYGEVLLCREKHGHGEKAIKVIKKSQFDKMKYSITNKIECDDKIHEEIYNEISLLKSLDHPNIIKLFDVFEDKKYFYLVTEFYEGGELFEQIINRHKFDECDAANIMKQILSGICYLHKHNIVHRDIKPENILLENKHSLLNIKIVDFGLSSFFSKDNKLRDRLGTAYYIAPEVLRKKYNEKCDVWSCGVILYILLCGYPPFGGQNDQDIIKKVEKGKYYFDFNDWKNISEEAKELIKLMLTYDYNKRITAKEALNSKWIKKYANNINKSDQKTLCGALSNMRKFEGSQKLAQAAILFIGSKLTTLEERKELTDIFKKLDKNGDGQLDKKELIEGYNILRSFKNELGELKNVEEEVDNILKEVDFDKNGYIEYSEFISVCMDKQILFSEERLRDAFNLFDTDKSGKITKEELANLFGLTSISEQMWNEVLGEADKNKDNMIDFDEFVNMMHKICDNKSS

| Compound | outcome |
| --- | --- |
| O=C(Nc1ccc(Cl)cc1)Nc1cccc(-c2cccc(-c3nc4ccc(F)cc4[nH]3)c2)c1 | inactive |
| c1cncc(CCNCc2cccc(-c3csc(-c4nc5ccccc5[nH]4)c3)c2)c1 | inactive |
| COC(=O)c1cccc(NC(=O)NC2CCN(c3ccnc(NCc4ccc(F)cc4)n3)CC2)c1 | inactive |
| Cc1cc(=O)c(-c2ccc(Oc3cccc(OC(F)(F)F)c3)cc2)c(C)[nH]1 | inactive |
| COc1ccc(-c2csc(NC(=O)CCC(=O)O)n2)cc1OC | inactive |
| COc1nc2c(CCN3CC[C@H](NCc4cc(C#N)c5c(c4)CCO5)[C@H](O)C3)ccnc2cc1F | inactive |
| O=C(/C=C/c1ccc(Cl)c(Cl)c1)NCCCCCN1CCC(CCNC(=O)/C=C/c2ccccc2F)CC1 | inactive |
| COc1ccc(NC(=O)Nc2ccc(-c3ccncc3)c(C(F)(F)F)c2)cc1N1CCN(C)CC1 | inactive |
| CCOC(=O)c1cccc(N/C(N)=N/c2nc(C)cc(NCCc3ccccc3)n2)c1 | inactive |
| CC(C)OC(=O)c1ccc(NC(=O)N[C@@H](Cc2ccc(O)cc2)C(=O)NC2C[C@H]3CC[C@@H](C2)N3Cc2ccccc2)cc1 (stereo partly drawn) | inactive |
| O=C(Nc1ccc(F)cc1)c1ccc(C(=O)NC2CCN(CC3CCCCC3)CC2)cc1 | inactive |
| CC(C)C[C@H](NC(=O)c1cc2ccccc2s1)C(=O)N[C@H]1CCN(Cc2ccc(OC[C@@H]3CCCN3C)c(Cl)c2)C1 | inactive |
| CC(C)Cn1c2ccccc2c2nc3nc(N)nc(N)c3nc21 | inactive |
| O=C(/C=C/c1ccc(Cl)c(Cl)c1)NCCCCCN1CCC(NC(=O)c2ccc(F)cc2F)CC1 | inactive |
| CN1CCCN(Cc2cccc(-c3cccc(NC(=O)c4cccc(Cl)c4)c3)c2)CC1 | inactive |
| Cc1cc(C(=O)NCc2ccc(-c3c(C)noc3C)cc2)n(-c2ccc(Cl)cc2)n1 | inactive |
| CC(=O)NCCNCc1cccc(C(=O)NCc2cccc(C(F)(F)F)c2)c1 | inactive |
| CC(=NN=C(N)N)c1ccc2ccc3ccccc3c2c1 | inactive |
| CCCNC(=O)Nc1cc2cc(-c3cccc(CN4CCCCC4)c3)ccc2n2c(C)nnc12 | inactive |
| CC(CCc1ccccc1)NCC(O)c1ccc2c3c(cccc13)C(=O)N2C (stereo not drawn) | inactive |

| Compound | outcome |
| --- | --- |
| Cc1cc2c(cc1C(F)(F)F)N(C(=O)Nc1cc(C(=O)NCCN(C)C)cc(C(F)(F)F)c1)CC2 | inactive |
| CN1CCN(c2ccnc3ccc(NC(=O)Cc4ccc5ccccc5c4)cc23)CC1 | inactive |
| N#Cc1ccc(CN2CCC(NC(=O)c3ccc(-c4nnc(-c5cccc6ccccc56)o4)cc3)CC2)cc1 | inactive |
| COc1cc(Cc2cnc(N)nc2N)cc(OCCCCCC(=O)O)c1OC | inactive |
| COc1ccc(CNCc2cccc(-c3cccc(-c4nc5ccc(F)cc5[nH]4)c3)c2)cc1 | inactive |
| CC(=O)Nc1cccc(CN(Cc2ccc(-c3ccc(CNCc4cccnc4)cn3)cc2)C(=O)Cc2cccnc2)c1 | inactive |
| COc1ccc(NC(=O)Nc2cccc(-c3ccc(-c4nc5c(C)cccc5[nH]4)s3)c2)cc1 | inactive |
| Cc1ccc(C2CCN(CCCCNC(=O)c3ccc(NC(=O)c4ccc(Cl)cc4)cc3)CC2)c(C)c1 | inactive |
| COC(=O)c1cccc(NC(=O)NC2CCN(c3ccnc(Nc4ccc(F)cc4)n3)C2)c1 (stereo not drawn) | inactive |
| Cc1nc2ccc3ccc(CN(C)c4ccc(C(=O)N[C@@H](CCC(=O)O)C(=O)O)cc4)cc3c2c(=O)[nH]1 | inactive |
| COc1ccc2nccc([C@@H](O)CN3CCC(NCc4cc5sccc5nc4C(F)(F)F)CC3)c2c1 | inactive |
| O=C(Nc1ccc(S(=O)(=O)N2CCOCC2)cc1)c1cc(-c2cc(Cl)ccc2O)n[nH]1 | inactive |
| COc1ccc(S(=O)(=O)N2CCOCC2)cc1NC(=O)c1cc2ccccc2o1 | inactive |
| CC1(C)N=C(N)N=C(N)N1OCCc1ccccc1 | inactive |
| CCOC(=O)NC1=NC(C)(C)N(OCCCOc2cc(Cl)c(Cl)cc2Cl)C(NC(=O)OCC)=N1 | inactive |
| N#Cc1ccc2[nH]cc(-c3cn4cc(SC5CCCC5)ccc4n3)c2c1 | inactive |
| COc1ccc(C2CC(=O)C3=C(C2)NC(C)=C(C(=O)OC2CCCC2)C3c2cccc(O)c2)cc1 (stereo not drawn) | inactive |
| O=C(C=Cc1ccc(Cl)c(Cl)c1)NCCCCCN1CCCC(CCCNC(=O)[C@@H]2C[C@H]2c2ccccc2)C1 (stereo partly drawn) | inactive |
| O=C(/C=C/c1ccc(Cl)c(Cl)c1)NCCCCCN1CCC(NC(=O)Nc2ccc(F)c(Cl)c2)CC1 | inactive |
| COc1cc(NC(=O)Nc2ccc([N+](=O)[O-])cc2OC)c(OC)cc1Cl | inactive |
